Of roughly 7,900 targets only a part is listed; those with a hit were picked by preference. About 0.6% of all pairs of compound and target were hits.
How the values were obtained:
Experiment in all cases: log2 fold change, soluble protein after heating vs DMSO (PISA); higher = thermal stabilisation; K562 cells, 10 uM, 30 min; active = over 0.2 and 3.5 SD of the protein, either way, in both replicates (recomputed)
saracatinib = compound: CN1CCN(CCOc2cc(OC3CCOCC3)c3c(Nc4c(Cl)ccc5c4OCO5)ncnc3c2)CC1 [saracatinib]
Procedure, shortened: (§1)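 Soluble protein was quantified by TMTpro 16plex LC-MS/MS after channel sums were equalised. It was obtained as the supernatant after 21,000xg for 90 min from pooled aliquots of K562 cells (2×10^6 cells/mL, 10 μM compound, 30 min) heated for 3 min across 48°C-58°C and extracted in PBS with 0.5% NP-40 at 4°C. Thermal stability values are relative to control samples and come from duplicates. They are given as log2 fold changes.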

sotrastaurin = compound: CN1CCN(c2nc(C3=C(c4c[nH]c5ccccc45)C(=O)NC3=O)c3ccccc3n2)CC1 [sotrastaurin]
Procedure, shortened: as §1

alvocidib = compound: CN1CC[C@H](c2c(O)cc(O)c3c(=O)cc(-c4ccccc4Cl)oc23)[C@H](O)C1 [alvocidib]
Procedure, shortened: as §1

Tubastatin A = compound: CN1CCc2c(c3ccccc3n2Cc2ccc(C(=O)NO)cc2)C1 [Tubastatin A]
Procedure, shortened: as §1

[1] = compound: CNC(=O)C1=CC=CC=C1NC2=NC(=NC=C2Cl)NC3=C(C=C(C=C3)N4CCOCC4)OC
Procedure, shortened: as §1

defactinib = compound: CNC(=O)c1ccc(Nc2ncc(C(F)(F)F)c(NCc3nccnc3N(C)S(C)(=O)=O)n2)cc1 [defactinib]
Procedure, shortened: as §1

rucaparib = compound: CNCc1ccc(-c2[nH]c3cc(F)cc4c3c2CCNC4=O)cc1 [rucaparib]
Procedure, shortened: as §1

[2] = compound: CNc1nc(-c2ccc3c(N)n[nH]c3c2)cc(N2C[C@@H](C(=O)NC3CCCCC3)CC[C@H]2C)n1
Procedure, shortened: as §1

encorafenib = compound: COC(=O)N[C@@H](C)CNc1nccc(-c2cn(C(C)C)nc2-c2cc(Cl)cc(NS(C)(=O)=O)c2F)n1 [encorafenib]
Procedure, shortened: as §1

[3] = compound: COC(=O)[C@H](CCSC)NC(=O)C1=C(C=C(C=C1)NC[C@H](CS)N)C2=CC=CC=C2
Procedure, shortened: as §1

[4] = compound: COC1=CC=C(C=C1)CN2C=CC3=C2C=C(C=C3)C(=O)NO
Procedure, shortened: as §1

filanesib = compound: CON(C)C(=O)N1N=C(c2cc(F)ccc2F)S[C@@]1(CCCN)c1ccccc1 [filanesib]
Procedure, shortened: as §1

zotarolimus = compound: CO[C@H]1C[C@@H]2CC[C@@H](C)[C@@](O)(O2)C(=O)C(=O)N2CCCC[C@H]2C(=O)O[C@H]([C@H](C)C[C@@H]2CC[C@H](n3cnnn3)[C@H](OC)C2)CC(=O)[C@H](C)/C=C(\C)[C@@H](O)[C@@H](OC)C(=O)[C@H](C)C[C@H](C)/C=C/C=C/C=C/1C [zotarolimus]
Procedure, shortened: as §1

idasanutlin = compound: COc1cc(C(=O)O)ccc1NC(=O)[C@@H]1N[C@@H](CC(C)(C)C)[C@](C#N)(c2ccc(Cl)cc2F)[C@H]1c1cccc(Cl)c1F [idasanutlin]
Procedure, shortened: as §1

alisertib = compound: COc1cc(Nc2ncc3c(n2)-c2ccc(Cl)cc2C(c2c(F)cccc2OC)=NC3)ccc1C(=O)O [alisertib]
Procedure, shortened: as §1

[5] = compound: COc1cc2nc(-c3cc(F)ccc3O)nc(N[C@@H]3CNC[C@H]3C(C)(C)O)c2cc1OC
Procedure, shortened: as §1

gefitinib = compound: COc1cc2ncnc(Nc3ccc(F)c(Cl)c3)c2cc1OCCCN1CCOCC1 [gefitinib]
Procedure, shortened: as §1

[6] = compound: COc1cccc2cc(-c3nc([C@H]4CC[C@H](C(=O)O)CC4)n4ncnc(N)c34)[nH]c12
Procedure, shortened: as §1

lapatinib = compound: CS(=O)(=O)CCNCc1ccc(-c2ccc3ncnc(Nc4ccc(OCc5cccc(F)c5)c(Cl)c4)c3c2)o1 [lapatinib]
Procedure, shortened: as §1

pictilisib = compound: CS(=O)(=O)N1CCN(Cc2cc3nc(-c4cccc5[nH]ncc45)nc(N4CCOCC4)c3s2)CC1 [pictilisib]
Procedure, shortened: as §1

Measured: log2 fold change

GDPD1 (UniProt Q8N9F7)
inactive: sotrastaurin 0.21 | alvocidib -0.058 | Tubastatin A 0.019 | [1] -0.017 | defactinib -0.087 | rucaparib -0.07 | [2] 0.042 | encorafenib -0.051 | [3] -0.041 | filanesib 0.056 | zotarolimus 0.13 | idasanutlin 0.156 | alisertib -0.068 | [5] 0.208 | gefitinib 0.067 | [6] 0.021 | lapatinib 0.04 | pictilisib 0.085
active: saracatinib 0.505 | [4] 0.353

GMEB1 (UniProt Q9Y692)
inactive: saracatinib -0.055 | sotrastaurin -0.06 | alvocidib -0.123 | Tubastatin A -0.022 | [1] 0.028 | defactinib -0.06 | rucaparib -0.047 | [2] -0.051 | encorafenib 0.043 | [3] -0.003 | [4] 0.049 | filanesib 0.205 | zotarolimus 0.042 | idasanutlin 0.027 | alisertib -0.041 | [5] -0.042 | gefitinib -0.049 | [6] 0.008 | lapatinib 0.031 | pictilisib -0.087

HNRNPH1 (UniProt P31943)
inactive: saracatinib -0.018 | sotrastaurin -0.157 | alvocidib -0.163 | Tubastatin A 0.076 | [1] -0.065 | defactinib -0.278 | rucaparib 0.08 | [2] 0.058 | encorafenib 0.114 | [3] -0.047 | [4] 0.069 | filanesib 0 | zotarolimus 0.091 | idasanutlin 0.048 | alisertib 0.028 | [5] -0.192 | gefitinib -0.015 | [6] 0.068 | lapatinib 0.046 | pictilisib -0.135

HBA1 (UniProt P69905)
Sequence of UniProt P69905 (P69905 whole entry, looked up): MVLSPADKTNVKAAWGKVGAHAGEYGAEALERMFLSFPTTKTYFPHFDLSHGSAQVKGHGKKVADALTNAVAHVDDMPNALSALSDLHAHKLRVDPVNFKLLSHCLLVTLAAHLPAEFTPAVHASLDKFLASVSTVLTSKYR
inactive: saracatinib -0.017 | sotrastaurin 0.036 | alvocidib -0.02 | Tubastatin A 0.035 | [1] -0.01 | defactinib -0.014 | rucaparib -0.036 | [2] 0.011 | encorafenib -0.043 | [3] -0.034 | [4] -0.037 | filanesib 0.02 | zotarolimus 0.068 | idasanutlin -0.044 | alisertib -0.093 | [5] -0.154 | gefitinib 0.032 | [6] 0.079 | lapatinib 0.036 | pictilisib -0.088

FANCD2 isoform 1 (UniProt Q9BXW9)
Sequence of UniProt Q9BXW9 (Q9BXW9 whole entry, looked up): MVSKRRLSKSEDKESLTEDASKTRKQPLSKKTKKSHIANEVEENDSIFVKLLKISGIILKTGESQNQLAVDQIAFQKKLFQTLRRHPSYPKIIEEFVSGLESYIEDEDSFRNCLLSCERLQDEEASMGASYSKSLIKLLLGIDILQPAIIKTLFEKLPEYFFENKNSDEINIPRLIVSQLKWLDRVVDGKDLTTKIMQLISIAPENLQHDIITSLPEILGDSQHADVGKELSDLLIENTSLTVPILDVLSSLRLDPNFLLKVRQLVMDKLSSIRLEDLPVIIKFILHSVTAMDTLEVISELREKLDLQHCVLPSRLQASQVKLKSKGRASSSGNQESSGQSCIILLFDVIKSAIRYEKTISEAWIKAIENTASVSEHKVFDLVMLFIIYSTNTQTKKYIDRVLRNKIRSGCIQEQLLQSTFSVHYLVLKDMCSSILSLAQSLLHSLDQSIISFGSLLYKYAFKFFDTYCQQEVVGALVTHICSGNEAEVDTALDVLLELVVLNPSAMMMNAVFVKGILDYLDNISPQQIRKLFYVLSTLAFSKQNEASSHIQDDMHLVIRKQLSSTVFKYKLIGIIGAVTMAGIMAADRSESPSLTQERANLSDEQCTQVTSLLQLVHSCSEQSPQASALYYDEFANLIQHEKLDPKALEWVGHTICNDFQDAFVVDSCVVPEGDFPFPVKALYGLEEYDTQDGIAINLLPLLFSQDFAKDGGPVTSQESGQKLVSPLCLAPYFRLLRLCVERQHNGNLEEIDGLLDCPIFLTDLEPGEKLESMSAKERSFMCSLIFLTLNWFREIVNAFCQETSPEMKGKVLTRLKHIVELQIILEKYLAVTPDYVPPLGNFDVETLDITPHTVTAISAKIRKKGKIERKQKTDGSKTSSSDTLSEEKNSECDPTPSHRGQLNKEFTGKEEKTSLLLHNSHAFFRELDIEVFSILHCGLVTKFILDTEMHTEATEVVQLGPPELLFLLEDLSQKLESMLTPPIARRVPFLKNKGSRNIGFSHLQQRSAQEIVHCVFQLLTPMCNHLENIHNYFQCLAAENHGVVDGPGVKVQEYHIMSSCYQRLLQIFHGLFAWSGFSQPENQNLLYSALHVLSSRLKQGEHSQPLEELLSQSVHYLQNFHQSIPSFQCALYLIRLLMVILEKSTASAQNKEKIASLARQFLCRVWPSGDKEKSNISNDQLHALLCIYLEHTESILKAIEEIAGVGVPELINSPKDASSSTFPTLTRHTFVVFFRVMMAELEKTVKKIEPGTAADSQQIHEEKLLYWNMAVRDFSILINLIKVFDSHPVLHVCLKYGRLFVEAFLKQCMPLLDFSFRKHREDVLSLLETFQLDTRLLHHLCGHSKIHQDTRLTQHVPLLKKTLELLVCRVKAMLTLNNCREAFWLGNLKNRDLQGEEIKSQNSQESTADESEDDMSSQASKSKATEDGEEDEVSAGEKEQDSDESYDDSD
inactive: saracatinib -0.038 | sotrastaurin 0.017 | alvocidib -0.102 | Tubastatin A -0.053 | [1] -0.126 | defactinib -0.145 | rucaparib 0.051 | [2] 0.028 | encorafenib 0.009 | [3] -0.029 | [4] 0.054 | filanesib -0.078 | zotarolimus -0.007 | idasanutlin -0.062 | alisertib -0.037 | [5] 0.053 | gefitinib -0.033 | [6] 0.031 | lapatinib -0.025 | pictilisib 0.123

FBXO7 (UniProt Q9Y3I1)
Sequence of UniProt Q9Y3I1 (Q9Y3I1 whole entry, looked up): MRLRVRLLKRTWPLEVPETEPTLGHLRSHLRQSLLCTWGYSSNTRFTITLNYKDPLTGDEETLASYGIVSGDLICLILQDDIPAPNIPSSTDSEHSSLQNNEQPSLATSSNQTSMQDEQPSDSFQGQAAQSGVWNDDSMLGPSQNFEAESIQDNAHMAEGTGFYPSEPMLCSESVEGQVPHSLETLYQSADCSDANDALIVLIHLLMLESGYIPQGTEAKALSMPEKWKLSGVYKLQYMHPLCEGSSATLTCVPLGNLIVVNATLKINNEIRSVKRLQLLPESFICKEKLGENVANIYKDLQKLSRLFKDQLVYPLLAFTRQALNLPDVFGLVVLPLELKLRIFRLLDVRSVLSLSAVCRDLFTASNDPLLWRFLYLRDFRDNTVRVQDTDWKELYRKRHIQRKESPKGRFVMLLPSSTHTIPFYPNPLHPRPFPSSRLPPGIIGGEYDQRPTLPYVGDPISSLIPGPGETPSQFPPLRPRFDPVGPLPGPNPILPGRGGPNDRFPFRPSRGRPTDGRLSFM
inactive: saracatinib -0.003 | sotrastaurin 0.052 | alvocidib -0.069 | Tubastatin A 0.019 | [1] 0.012 | defactinib -0.025 | rucaparib 0.068 | [2] 0.028 | encorafenib -0.009 | [3] -0.029 | [4] 0.037 | filanesib -0.069 | zotarolimus -0.026 | idasanutlin -0.04 | alisertib -0.082 | [5] 0.082 | gefitinib -0.023 | [6] 0.011 | lapatinib -0.082 | pictilisib 0.036

HLTF (UniProt Q14527)
Sequence of UniProt Q14527 (Q14527 whole entry, looked up): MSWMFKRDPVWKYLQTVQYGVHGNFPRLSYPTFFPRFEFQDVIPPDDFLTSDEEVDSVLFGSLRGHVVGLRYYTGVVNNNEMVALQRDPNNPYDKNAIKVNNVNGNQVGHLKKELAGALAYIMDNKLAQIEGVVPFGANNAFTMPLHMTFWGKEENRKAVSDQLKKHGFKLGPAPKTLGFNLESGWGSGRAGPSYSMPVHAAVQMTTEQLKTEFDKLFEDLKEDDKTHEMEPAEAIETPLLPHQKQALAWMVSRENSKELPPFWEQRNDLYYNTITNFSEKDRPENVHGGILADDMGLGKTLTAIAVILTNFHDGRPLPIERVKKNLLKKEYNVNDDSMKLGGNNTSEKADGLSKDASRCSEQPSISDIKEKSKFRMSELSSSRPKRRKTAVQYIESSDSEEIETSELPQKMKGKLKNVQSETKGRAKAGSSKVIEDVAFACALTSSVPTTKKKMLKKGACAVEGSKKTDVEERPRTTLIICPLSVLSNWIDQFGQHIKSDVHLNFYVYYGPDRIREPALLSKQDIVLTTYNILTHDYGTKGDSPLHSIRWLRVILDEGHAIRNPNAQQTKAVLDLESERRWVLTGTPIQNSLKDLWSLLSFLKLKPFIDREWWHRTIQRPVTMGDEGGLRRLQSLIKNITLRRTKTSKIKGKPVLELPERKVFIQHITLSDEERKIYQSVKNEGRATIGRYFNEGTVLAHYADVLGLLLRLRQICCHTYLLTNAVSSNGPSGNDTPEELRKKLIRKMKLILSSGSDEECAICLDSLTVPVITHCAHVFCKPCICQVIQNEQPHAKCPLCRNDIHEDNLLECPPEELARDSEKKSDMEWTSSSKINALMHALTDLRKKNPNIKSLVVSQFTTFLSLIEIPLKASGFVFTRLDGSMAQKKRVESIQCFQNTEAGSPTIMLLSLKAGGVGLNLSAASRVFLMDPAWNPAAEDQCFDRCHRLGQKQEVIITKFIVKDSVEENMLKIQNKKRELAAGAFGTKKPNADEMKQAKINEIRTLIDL
active: gefitinib 0.334
inactive: saracatinib -0.012 | sotrastaurin 0.019 | alvocidib -0.036 | Tubastatin A 0.081 | [1] -0.03 | defactinib -0.122 | rucaparib -0.033 | [2] -0.074 | encorafenib -0.195 | [3] -0.027 | [4] -0.027 | filanesib -0.004 | zotarolimus -0.042 | idasanutlin -0.049 | alisertib 0.008 | [5] 0.081 | [6] -0.126 | lapatinib 0.013 | pictilisib 0.007

HIKESHI (UniProt Q53FT3)
inactive: saracatinib 0.03 | sotrastaurin 0.043 | alvocidib -0.068 | Tubastatin A -0.01 | [1] 0.046 | defactinib -0.038 | rucaparib 0.029 | [2] -0.003 | encorafenib 0.024 | [3] 0.028 | [4] -0.051 | filanesib -0.063 | zotarolimus 0.026 | idasanutlin -0.05 | alisertib -0.076 | [5] 0.067 | gefitinib 0.011 | [6] 0.009 | lapatinib -0.021 | pictilisib -0.004

GLB1 (UniProt P16278)
Sequence of UniProt P16278 (P16278 whole entry, looked up): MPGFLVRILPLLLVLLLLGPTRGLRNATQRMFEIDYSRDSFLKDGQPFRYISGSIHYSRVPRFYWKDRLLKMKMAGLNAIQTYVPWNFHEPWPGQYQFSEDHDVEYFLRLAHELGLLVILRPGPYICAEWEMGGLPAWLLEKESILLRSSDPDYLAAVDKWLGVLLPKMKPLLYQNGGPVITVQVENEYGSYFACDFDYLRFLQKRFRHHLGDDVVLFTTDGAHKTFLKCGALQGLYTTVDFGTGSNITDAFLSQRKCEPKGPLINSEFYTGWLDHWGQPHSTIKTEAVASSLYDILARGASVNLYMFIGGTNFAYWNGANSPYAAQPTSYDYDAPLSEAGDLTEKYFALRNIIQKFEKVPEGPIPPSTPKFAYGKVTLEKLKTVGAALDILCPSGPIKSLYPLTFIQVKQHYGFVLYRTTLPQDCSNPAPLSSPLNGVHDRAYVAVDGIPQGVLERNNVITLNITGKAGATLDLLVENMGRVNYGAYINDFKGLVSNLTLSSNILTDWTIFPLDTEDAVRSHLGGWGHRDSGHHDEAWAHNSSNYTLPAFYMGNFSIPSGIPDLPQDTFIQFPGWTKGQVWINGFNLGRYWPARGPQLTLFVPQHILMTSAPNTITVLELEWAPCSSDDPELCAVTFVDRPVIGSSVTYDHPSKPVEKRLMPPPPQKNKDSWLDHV
inactive: saracatinib -0.011 | sotrastaurin 0.059 | alvocidib -0.018 | Tubastatin A -0.032 | [1] 0.034 | defactinib 0.004 | rucaparib 0 | [2] 0.002 | encorafenib 0.003 | [3] 0.036 | [4] 0.002 | filanesib -0.033 | zotarolimus 0.009 | idasanutlin -0.015 | alisertib -0.078 | [5] -0.015 | gefitinib 0.031 | [6] 0.045 | lapatinib 0.024 | pictilisib 0.006

GEMIN6 (UniProt Q8WXD5)
Sequence of UniProt Q8WXD5 (Q8WXD5 whole entry, looked up): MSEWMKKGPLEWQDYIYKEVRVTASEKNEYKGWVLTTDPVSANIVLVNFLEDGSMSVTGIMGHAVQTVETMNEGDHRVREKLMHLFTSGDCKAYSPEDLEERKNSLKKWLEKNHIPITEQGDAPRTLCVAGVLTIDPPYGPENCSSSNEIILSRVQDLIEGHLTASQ
inactive: saracatinib 0.063 | sotrastaurin 0.002 | alvocidib -0.028 | Tubastatin A 0.072 | [1] 0.013 | defactinib -0.061 | rucaparib 0.069 | [2] -0.028 | encorafenib -0.04 | [3] -0.112 | [4] 0.001 | filanesib 0.005 | zotarolimus 0.154 | idasanutlin 0.071 | alisertib -0.019 | [5] 0.006 | gefitinib -0.003 | [6] 0.096 | lapatinib -0.077 | pictilisib 0.064

GNAS (UniProt Q5JWF2)
Sequence of UniProt Q5JWF2 (Q5JWF2 whole entry, looked up): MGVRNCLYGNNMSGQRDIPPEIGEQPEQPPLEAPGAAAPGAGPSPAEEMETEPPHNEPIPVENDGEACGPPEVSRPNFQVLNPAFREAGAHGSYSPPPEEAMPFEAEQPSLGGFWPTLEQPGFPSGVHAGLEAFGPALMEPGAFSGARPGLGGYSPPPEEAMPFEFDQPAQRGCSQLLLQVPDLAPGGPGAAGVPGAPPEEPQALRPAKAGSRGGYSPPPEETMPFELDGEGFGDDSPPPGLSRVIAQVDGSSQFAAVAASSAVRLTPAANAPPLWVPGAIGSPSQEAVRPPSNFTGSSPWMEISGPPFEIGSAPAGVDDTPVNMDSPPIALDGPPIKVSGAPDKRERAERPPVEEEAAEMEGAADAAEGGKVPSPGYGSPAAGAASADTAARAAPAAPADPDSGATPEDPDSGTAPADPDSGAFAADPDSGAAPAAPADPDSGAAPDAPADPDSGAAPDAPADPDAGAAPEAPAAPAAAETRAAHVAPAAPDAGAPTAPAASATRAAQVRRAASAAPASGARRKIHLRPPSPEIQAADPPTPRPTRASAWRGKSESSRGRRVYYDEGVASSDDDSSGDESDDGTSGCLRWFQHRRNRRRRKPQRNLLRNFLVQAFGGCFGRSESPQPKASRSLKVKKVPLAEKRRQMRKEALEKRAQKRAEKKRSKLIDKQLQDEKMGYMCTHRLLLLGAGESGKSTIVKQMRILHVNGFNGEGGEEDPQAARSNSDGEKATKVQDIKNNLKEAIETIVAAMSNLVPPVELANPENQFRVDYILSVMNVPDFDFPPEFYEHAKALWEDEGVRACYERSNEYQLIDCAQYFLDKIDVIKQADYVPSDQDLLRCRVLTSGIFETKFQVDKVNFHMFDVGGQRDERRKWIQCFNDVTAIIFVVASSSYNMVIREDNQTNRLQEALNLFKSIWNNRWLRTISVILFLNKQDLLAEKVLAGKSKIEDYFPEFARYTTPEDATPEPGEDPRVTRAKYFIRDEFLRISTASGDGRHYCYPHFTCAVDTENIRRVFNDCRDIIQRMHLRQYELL
inactive: saracatinib -0.023 | sotrastaurin 0.036 | alvocidib 0.025 | Tubastatin A 0.011 | [1] -0.004 | defactinib 0.012 | rucaparib 0.029 | [2] 0.069 | encorafenib 0.021 | [3] -0.041 | [4] -0.048 | filanesib 0 | zotarolimus -0.03 | idasanutlin -0.048 | alisertib -0.09 | [5] 0.052 | gefitinib 0.108 | [6] -0.077 | lapatinib 0.02 | pictilisib 0.051

FDFT1 (UniProt P37268)
active: sotrastaurin 0.604 | filanesib 0.401
inactive: saracatinib 0.071 | alvocidib -0.033 | Tubastatin A 0.012 | [1] -0.002 | defactinib -0.02 | rucaparib 0.004 | [2] -0.072 | encorafenib -0.032 | [3] -0.028 | [4] 0.123 | zotarolimus 0.014 | idasanutlin 0.013 | alisertib 0.008 | [5] -0.052 | gefitinib -0.01 | [6] 0.042 | lapatinib -0.023 | pictilisib 0

Reference: the supplement of paper PMC10849652
